Assay [1] is described as follows: qHTS for Inhibitors of the Functional Ribonucleoprotein Complex (vRNP) of Lassa (LASV) Arenavirus: LASV Primary Screen - GLuc reporter signal (AID 1347082; calls by dose curve; tested in HEK293 reporter line; also: series mostly up to about 57 µM; nearly all actives have a fitted effect of over 60% in size). A general note: qHTS replaces the single test concentration by a dilution series.
A short description of assay [2]: qHTS for Inhibitors of the Functional Ribonucleoprotein Complex (vRNP) of Lassa (LASV) Arenavirus: Viability assay - alamar blue signal for LASV Primary Screen (AID 1347083; calls by dose curve; tested in HEK293 reporter line; also: series mostly up to about 57 µM; nearly all actives have a fitted effect of over 80% in size).
Assay [3] can be described thus: qHTS for Inhibitors of the Functional Ribonucleoprotein Complex (vRNP) of Lymphocytic Choriomeningitis Arenaviruses (LCMV): Viability assay - alamar blue signal for LCMV Primary Screen (AID 1347085; calls by dose curve; tested in HEK293 reporter line; also: series mostly up to about 57 µM; nearly all actives have a fitted effect of over 80% in size).
Assay [4] addresses Nucleoprotein (Lymphocytic choriomeningitis virus (strain Armstrong)) (UniProt P09992). Briefly: qHTS for Inhibitors of the Functional Ribonucleoprotein Complex (vRNP) of Lymphocytic Choriomeningitis Arenaviruses (LCMV): LCMV Primary Screen - GLuc reporter signal (AID 1347086). Also: nearly all actives have a fitted effect of over 70% in size. Also: potency is read from the fitted curve at half-maximal effect.

The structures appear in SMILES notation. Inconclusive results are not listed. Calls of active or inactive are those of the source. Unless noted, calls follow the shape of the full dose curve.

Chain of Nucleoprotein (Lymphocytic choriomeningitis virus (strain Armstrong)) (P09992 whole entry, looked up): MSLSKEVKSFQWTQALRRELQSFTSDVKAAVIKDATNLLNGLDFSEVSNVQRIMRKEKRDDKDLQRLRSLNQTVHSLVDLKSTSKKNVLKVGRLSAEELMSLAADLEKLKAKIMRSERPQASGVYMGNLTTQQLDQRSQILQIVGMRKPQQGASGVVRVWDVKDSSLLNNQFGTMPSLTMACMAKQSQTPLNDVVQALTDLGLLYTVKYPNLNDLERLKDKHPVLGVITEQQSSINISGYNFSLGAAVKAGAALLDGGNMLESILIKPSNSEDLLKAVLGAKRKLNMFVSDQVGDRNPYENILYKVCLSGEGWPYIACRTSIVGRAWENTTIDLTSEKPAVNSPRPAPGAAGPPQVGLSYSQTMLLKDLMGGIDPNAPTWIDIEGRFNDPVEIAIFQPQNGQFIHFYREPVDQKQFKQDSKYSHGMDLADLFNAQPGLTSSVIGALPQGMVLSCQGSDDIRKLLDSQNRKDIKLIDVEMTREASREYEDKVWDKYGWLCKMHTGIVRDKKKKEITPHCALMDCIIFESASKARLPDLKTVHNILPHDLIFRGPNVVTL

On to `CC(C)(C)C(=O)NCCCC(=O)O`, for which the Potency entry in assay [1], in assay [2], in assay [3] and in assay [4] was “inactive” each time.

For `Nc1ccn(C2CO[C@H](CO)O2)c(=O)n1` (stereo not given in full), the Potency result in assay [1], in assay [2], in assay [3] and in assay [4] was “inactive” throughout.

Regarding `O=C(/C=C/c1ccccc1)NCCO`, the Potency result in assay [1], in assay [2], in assay [3] and in assay [4] was “inactive” throughout.

For the compound `C[C@H](O)C(=O)Nc1c(I)c(C(=O)NC(CO)CO)c(I)c(C(=O)NC(CO)CO)c1I`, the Potency entry in assay [1], in assay [2], in assay [3] and in assay [4] was “inactive” in each case.

With `C#Cc1ccc(-c2ccccc2F)cc1`, the Potency result in assay [1], in assay [2], in assay [3] and in assay [4] was “inactive” each time.

`CCCCC[C@H](O)C=C[C@H]1[C@H](O)CC(=O)[C@H]1CC=CCCCC(=O)O`: the Potency entry in assay [1], in assay [2], in assay [3] and in assay [4] was “inactive” each time.

In the case of `C=CC[N+]1([C@H]2C[C@H]3[C@@H]4CC[C@H]5C[C@H](OC(C)=O)[C@@H](N6CCCCC6)C[C@]5(C)[C@H]4CC[C@]3(C)[C@H]2OC(=O)CC)CCCCC1`, the Potency entry in assay [1], in assay [2], in assay [3] and in assay [4] was “inactive” throughout.

For `C[C@]12CCC(=O)C=C1C=C[C@@H]1[C@@H]2CC[C@@]2(C)[C@H]1CC[C@@]21CCC(=O)O1`, the Potency result in assay [1], in assay [2], in assay [3] and in assay [4] was “inactive” in each case.

On to `CCOC(=O)COc1ccc2c(C)c(CCN(CC)CC)c(=O)oc2c1Cl`, for which the Potency entry in assay [1], in assay [2], in assay [3] and in assay [4] was “inactive” in each case.

`O=C1OC(c2ccc(O)cc2)(c2ccc(O)cc2)c2ccccc21`: the Potency entry in assay [1], in assay [2], in assay [3] and in assay [4] was “inactive” each time.

For `O=C1C(c2[nH]c3ccccc3c2O)=Nc2ccccc21`, the Potency result in assay [1], in assay [2], in assay [3] and in assay [4] was “inactive” throughout.

In the case of `NCC(=O)O`, the Potency result in assay [1], in assay [2], in assay [3] and in assay [4] was “inactive” throughout.

On to `COc1ccccc1OC(=O)Oc1ccccc1OC`, for which the Potency entry in assay [1], in assay [2], in assay [3] and in assay [4] was “inactive” each time.

Consider `O=C(NCC1CN(c2ccc(N3CCOCC3=O)cc2)C(=O)O1)c1ccc(Cl)s1` (stereo not given), for which the Potency entry in assay [1], in assay [2], in assay [3] and in assay [4] was “inactive” throughout.

As for `CN1C[C@H](C(=O)N[C@]2(C)O[C@@]3(O)[C@@H]4CCCN4C(=O)[C@H](Cc4ccccc4)N3C2=O)C[C@@H]2c3cccc4[nH]cc(c34)C[C@H]21`, the Potency entry in assay [1], in assay [2], in assay [3] and in assay [4] was “inactive” in each case.

As for `CN(C)CCOC(c1ccccc1)c1ccccc1`, the Potency result in assay [1], in assay [2], in assay [3] and in assay [4] was “inactive” in each case.

Turning to `Cc1cc(O)c(C)c(C)c1O`, the Potency entry in assay [1], in assay [2], in assay [3] and in assay [4] was “inactive” each time.

Take `C#C[C@]1(O)CC[C@H]2[C@@H]3CCc4cc(OC)ccc4[C@H]3CC[C@@]21C`: the Potency entry in assay [1], in assay [2], in assay [3] and in assay [4] was “inactive” throughout.

`OCc1cc(C(O)CNCCCCCCOCCCCc2ccccc2)ccc1O` (stereo not given): the Potency entry in assay [1], in assay [2], in assay [3] and in assay [4] was “inactive” each time.

For `CC(=O)c1ccc2c(c1)N(CCCN1CCC(CCO)CC1)c1ccccc1S2`, the Potency result in assay [1], in assay [2], in assay [3] and in assay [4] was “inactive” in each case.

For `CCc1nnc(NS(=O)(=O)c2ccc(N)cc2)s1`, the Potency entry in assay [1], in assay [2], in assay [3] and in assay [4] was “inactive” each time.

Consider `Cc1ccc(C(C)OC(=O)C2(C)CCC(C(=O)O)C2(C)C)cc1` (stereo not given), for which the Potency entry in assay [1], in assay [2], in assay [3] and in assay [4] was “inactive” each time.

Regarding `O=C(O)CCNC(=O)c1ccccc1`, the Potency result in assay [1], in assay [2], in assay [3] and in assay [4] was “inactive” throughout.

Turning to `Clc1ccc(Cn2c(CN3CCCC3)nc3ccccc32)cc1`, the Potency result in assay [1], in assay [2], in assay [3] and in assay [4] was “inactive” in each case.

For `CCN(CC)CCOC(=O)C(c1ccccc1)C1CCCCC1` (stereo not given), the Potency result in assay [1], in assay [2], in assay [3] and in assay [4] was “inactive” throughout.

Turning to `C/C=C/C(=O)N(CC)c1ccccc1C`, the Potency entry in assay [1], in assay [2], in assay [3] and in assay [4] was “inactive” in each case.

Take `CCCCC1C(=O)N(c2ccccc2)N(c2ccc(O)cc2)C1=O` (stereo not given): the Potency entry in assay [1], in assay [2], in assay [3] and in assay [4] was “inactive” in each case.

Consider `O=C1Nc2ccccc2C1(c1ccc(O)cc1)c1ccc(O)cc1`, for which the Potency entry in assay [1], in assay [2], in assay [3] and in assay [4] was “inactive” throughout.

Regarding `CCC(=O)O[C@]1(C(=O)SCF)[C@H](C)C[C@H]2[C@@H]3C[C@H](F)C4=CC(=O)C=C[C@]4(C)[C@@]3(F)[C@@H](O)C[C@@]21C`, the Potency entry in assay [1], in assay [2] and in assay [3] was “inactive” in each case. The Potency in assay [4] is 17.2 µM (active).

Consider `CC(C)(C)c1ccc(C(=O)CCCCl)cc1`, for which the Potency result in assay [1], in assay [2], in assay [3] and in assay [4] was “inactive” throughout.

Regarding `O=C(CCCN1CC=C(n2c(=O)[nH]c3ccccc32)CC1)c1ccc(F)cc1`, the Potency result in assay [1], in assay [2], in assay [3] and in assay [4] was “inactive” in each case.

For the compound `CN1[C@@H]2CC[C@H]1CC(OC(=O)c1c[nH]c3ccccc13)C2` (stereo not given in full), the Potency entry in assay [1], in assay [2], in assay [3] and in assay [4] was “inactive” throughout.

In the case of `CCCCN(CCCC)CC(O)c1cc(Cl)cc2c1-c1ccc(Cl)cc1/C2=C/c1ccc(Cl)cc1` (stereo not given), the Potency entry in assay [1], in assay [2], in assay [3] and in assay [4] was “inactive” in each case.

`CC(C)NCC(O)c1ccc2ccccc2c1` (stereo not given): the Potency result in assay [1], in assay [2], in assay [3] and in assay [4] was “inactive” in each case.

For `CN(C)CCN1C(=O)c2ccccc2N(C)c2ccccc21`, the Potency result in assay [1], in assay [2], in assay [3] and in assay [4] was “inactive” in each case.

These data come from PubChem BioAssay (NCATS).
